Measured values: PubChem BioAssay (NCI)
About 79,000 compounds went through this panel and 15% of them were active in at least one assay; those are over-represented in the sample as a whole. Active and inactive are the calls of the source. No stated cut-off is given here; in the data, active means growth inhibition above about 70%; inactive means the rest.

Key:
[1] = NCI Yeast Anticancer Drug Screen. Data for the rad52 strain (AID 147);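 further: 0% = growth of vehicle-treated control cultures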; details: S. cerevisiae rad52 mutant growth inhibition, active compounds read high
Method in brief: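 Inhibition of yeast growth, referenced to vehicle controls, was the measured output for a strain with defective DNA damage repair.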

[2] = NCI Yeast Anticancer Drug Screen. Data for the wt1 strain (AID 149);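 further: 0% = growth of vehicle-treated wt1 cultures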; details: S. cerevisiae wt1 strain (SPY 50644) growth inhibition, active compounds read high
Method in brief: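 The wt1 strain was treated with compounds, and growth was compared with vehicle-treated cultures to give inhibition.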

[3] = NCI Yeast Anticancer Drug Screen. Data for the rad50EPP+ strain (AID 151);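 further: 0% = growth of vehicle-treated control cultures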; details: S. cerevisiae rad50 mutant strain, active compounds read high
Method in brief: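 Genetically defined yeast (rad50EPP+, DNA damage repair alteration) is grown with compound, and inhibition of growth is expressed relative to vehicle-treated controls.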

[4] = NCI Yeast Anticancer Drug Screen. Data for the mgt1 strain (AID 153); details: S. cerevisiae mgt1 mutant growth inhibition, active compounds read high
Method in brief: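 In the mgt1 strain, test compounds were added and growth inhibition was determined relative to vehicle-treated controls.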

[5] = NCI Yeast Anticancer Drug Screen. Data for the rad50 strain (AID 155);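 further: 0% = growth of vehicle-only cultures of the same strain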; details: S. cerevisiae rad50 strain growth inhibition, active compounds read high
Method in brief: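 Cells are treated with compound, grown, and their growth is then scored against vehicle-only cultures of the same repair-deficient yeast strain.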

[6] = NCI Yeast Anticancer Drug Screen. Data for the mec2-1 strain (AID 157); details: S. cerevisiae mec2-1 strain, active compounds read high
Method in brief: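 Each compound was tested on mec2-1 yeast, a strain altered in DNA damage repair or cell cycle control. Growth inhibition is reported relative to vehicle.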

[7] = NCI Yeast Anticancer Drug Screen. Data for the rad14 strain (AID 159);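 further: 0% = growth of vehicle-treated control cultures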; details: S. cerevisiae rad14 strain growth inhibition, active compounds read high
Method in brief: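 Readout: yeast growth inhibition, referenced to vehicle-only cultures. Strain bears a defined alteration in DNA damage repair.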

[8] = NCI Yeast Anticancer Drug Screen. Data for the sgs1 mgt1 strain (AID 161);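 further: 0% = growth of cultures given vehicle only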; details: S. cerevisiae sgs1 mgt1 strain, active compounds read high
Method in brief: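 Read-out: growth inhibition vs vehicle controls. Cells: mutant yeast strain deficient in DNA damage repair.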

[9] = NCI Yeast Anticancer Drug Screen. Data for the CLN2oe strain (AID 163);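 further: 0% = growth of vehicle-only control cultures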; details: S. cerevisiae CLN2oe strain, active compounds read high
Method in brief: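 First, the altered yeast strain was treated with each compound; second, its growth was measured; finally, inhibition was derived by comparison with vehicle controls.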

[10] = NCI Yeast Anticancer Drug Screen. Data for the cln2 rad14 strain (AID 165);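 further: 0% = growth equal to vehicle treated cultures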; details: S. cerevisiae cln2 rad14 strain, active compounds read high
Method in brief: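 Test compounds were added to cln2 rad14 yeast cultures; inhibition of growth was then determined by comparison with vehicle treatment.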

[11] = NCI Yeast Anticancer Drug Screen. Data for the bub3 strain (AID 167); details: S. cerevisiae bub3 mutant strain, active compounds read high
Method in brief: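 Part of a panel of yeast mutants defective in DNA damage repair or cell cycle regulation. Each strain is grown with compound, and inhibition is calculated relative to solvent-treated cultures.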

[12] = NCI Yeast Anticancer Drug Screen. Data for the wt2 strain (AID 169);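 further: 0% = growth of vehicle-treated yeast cultures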; details: S. cerevisiae wt2 strain growth inhibition, active compounds read high
Method in brief: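 The panel's yeast strains carry defined changes in DNA repair or cell cycle genes. Each strain is grown with compound, and growth loss is scored relative to vehicle.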

[13] = NCI Yeast Anticancer Drug Screen. Data for the sgs1 strain (AID 173);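 further: 0% = growth of vehicle-only control cultures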; details: S. cerevisiae sgs1 mutant, active compounds read high
Method in brief: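 Vehicle-treated cultures served as reference for growth inhibition of a yeast strain altered in DNA damage repair or cell cycle control after compound exposure.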

[14] = NCI Yeast Anticancer Drug Screen. Data for the mlh1 rad18 strain (AID 175); details: S. cerevisiae mlh1 rad18 strain growth inhibition, active compounds read high
Method in brief: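 Inhibition values reflect reduced growth of mutant yeast versus vehicle-treated controls following compound exposure; the mutations affect DNA damage repair.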

[15] = NCI Yeast Anticancer Drug Screen. Data for the rad18 strain (AID 177); details: S. cerevisiae rad18 mutant growth inhibition, active compounds read high
Method in brief: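 Steps: expose repair-mutant yeast to compound; measure growth; express as inhibition relative to vehicle control.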

[16] = at 5.0 µM (retest, dose inferred, filed as 0.5)
[17] = at 50.0 µM (retest, dose inferred, filed as 5.0)

Measured: growth inhibition

Cc1[nH]c2ccccc2c1C(c1ccc(N)cc1)c1c(C)[nH]c2ccccc12
active: [5]; [17] 90% | [5]; at 50.0 µM 95.3% | [6]; [17] 94% | [6]; at 50.0 µM 96.4% | [8]; [17] 96% | [8]; at 50.0 µM 98.2% | [11]; [17] 85% | [11]; at 50.0 µM 98.4% | [14]; [17] 96% | [14]; at 50.0 µM 98.5%
inactive: [1]; at 1.2 µM 3% | [1]; at 3.7 µM 3% | [1]; at 11.0 µM -6% | [1]; at 33.0 µM -1% | [1]; at 100.0 µM 41% | [2]; at 1.2 µM -2% | [2]; at 3.7 µM -1% | [2]; at 11.0 µM -2% | [2]; at 33.0 µM -1% | [2]; at 100.0 µM 45% | [3]; at 1.2 µM 4% | [3]; at 3.7 µM -4% | [3]; at 11.0 µM -4% | [3]; at 33.0 µM -2% | [3]; at 100.0 µM -8% | [4]; at 1.2 µM -3% | [4]; at 3.7 µM 0% | [4]; at 11.0 µM 0% | [4]; at 33.0 µM 0% | [4]; at 100.0 µM 48% | [5]; at 1.2 µM 6% | [5]; at 3.7 µM 3% | [5]; [16] 0% | [5]; at 11.0 µM -5% | [5]; at 33.0 µM 1% | [5]; at 100.0 µM 40% | [6]; at 1.2 µM -1% | [6]; at 3.7 µM -1% | [6]; [16] 4% | [6]; at 11.0 µM -1% | [6]; at 33.0 µM -1% | [6]; at 100.0 µM 45% | [7]; at 1.2 µM 5% | [7]; at 3.7 µM 0% | [7]; at 11.0 µM 0% | [7]; at 33.0 µM 6% | [7]; at 100.0 µM 50% | [8]; [16] 8% | [9]; at 1.2 µM -1% | [9]; at 3.7 µM -3% | [9]; at 11.0 µM -6% | [9]; at 33.0 µM 0% | [9]; at 100.0 µM 25% | [10]; [16] 4% | [10]; [17] 45% | [10]; at 50.0 µM 39% | [11]; at 1.2 µM -3% | [11]; at 3.7 µM -3% | [11]; [16] 0% | [11]; at 11.0 µM -6% | [11]; at 33.0 µM -5% | [11]; at 100.0 µM 38% | [12]; at 1.2 µM -2% | [12]; at 3.7 µM -11% | [12]; at 11.0 µM -10% | [12]; at 33.0 µM -1% | [12]; at 100.0 µM 47% | [13]; at 1.2 µM -12% | [13]; at 3.7 µM -14% | [13]; at 11.0 µM -19% | [13]; at 33.0 µM -5% | [13]; at 100.0 µM 62% | [14]; [16] 6% | [15]; at 1.2 µM 4% | [15]; at 3.7 µM 4% | [15]; at 11.0 µM -1% | [15]; at 33.0 µM 0% | [15]; at 100.0 µM 47%
